Measurements published in PubChem BioAssay (Tox21).
Inconclusive results are not listed. Calls of active or inactive are those of the source. Unless noted, the call rests on the fitted dose curve; in most records, active means well fitted curve in the direction sought with a large enough effect in the repeat runs; inconclusive means weak or mixed curves; inactive means no such curve, though single readings can be large; an effect the other way counts as inactive or inconclusive.

Experiments:
[1] = qHTS assay to identify small molecule agonists of H2AX - cell viability counter screen (AID 1224847; calls by dose curve; further: nearly all actives have a fitted effect of over 30% in size; further: potency means the concentration at half of the fitted maximal effect)
Method in brief: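 Counter-screen for viability: CellTiter-Glo ATP luminescence read after 3 h compound treatment (15-point titration, 0.76% DMSO final) of CHO-K1 cells at 37C, with 30 min room-temperature reagent incubation.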

[2] = qHTS RealTime-Glo MT Cell Viability Assay in HepG2 cells - 24 hour (AID 1224867); further: nearly all actives have a fitted effect of over 50% in size; further: potency means the concentration at half of the fitted maximal effect
Method in brief: (§1)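 Compound treatment began 5 h after plating HepG2 cells (600/well) with NanoLuc luciferase and prosubstrate. Plates stayed at 37 C for 40 h; luminescence was captured at six time points, 0 h through 40 h.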

[3] = A CellTox Green Cytotoxicity Assay to monitor cytotoxicity in HEK293 cells - 0 hour (AID 1224869); further: nearly all actives have a fitted effect of over 50% in size; further: potency means the concentration at half of the fitted maximal effect
Method in brief: (§2)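 HEK293 cells premixed with CellTox Green dye were seeded at 600 cells/well and left 5 h at 37 C/5% CO2 before pin transfer of 23 nL compound in DMSO. Fluorescence from dye bound to dead-cell DNA was read during 40 h treatment.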

[4] = qHTS RealTime-Glo MT Cell Viability Assay in HepG2 cells - 40 hour (AID 1224870); further: nearly all actives have a fitted effect of over 50% in size; further: potency means the concentration at half of the fitted maximal effect
Method in brief: (§3)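 HepG2 cells mixed with RealTime-Glo MT reagents (NanoLuc plus cell-permeant prosubstrate) were seeded at 600 cells/well, incubated 5 h at 37 C/5% CO2, then pinned with compounds in DMSO; nonlytic luminescence tracked viability during 40 h treatment.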

[5] = A CellTox Green Cytotoxicity Assay to monitor cytotoxicity in HEK293 cells - 40 hour (AID 1224871); further: nearly all actives have a fitted effect of over 45% in size; further: potency means the concentration at half of the fitted maximal effect
Method in brief: as §2

[6] = qHTS RealTime-Glo MT Cell Viability Assay in HEK293 cells - 16 hour (AID 1224872); further: nearly all actives have a fitted effect of over 50% in size; further: potency means the concentration at half of the fitted maximal effect
Method in brief: (§4)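 Quantitative high-throughput screen of the Tox21 10K library in HEK293: cells and RealTime-Glo reagents plated together, compound added at 5 h, luminescence monitored through 40 h at 37 C.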

[7] = qHTS RealTime-Glo MT Cell Viability Assay in HepG2 cells - 8 hour (AID 1224873); further: nearly all actives have a fitted effect of over 55% in size; further: potency means the concentration at half of the fitted maximal effect
Method in brief: as §3

[8] = qHTS RealTime-Glo MT Cell Viability Assay in HEK293 cells - 40 hour (AID 1224874); conditions: RealTime-Glo luminescence; max response: stronger effect = lower value; further: nearly all actives have a fitted effect of over 50% in size; further: potency means the concentration at half of the fitted maximal effect
Method in brief: (§5)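 HEK293 cells mixed with RealTime-Glo reagents (NanoLuc plus cell-permeant prosubstrate) at 600 cells/well, preincubated 5 h at 37 C/5% CO2, then given 23 nL compound in DMSO. Nonlytic luminescence from viable cells was read at 0, 8, 16, 24, 32 and 40 h.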

[9] = A CellTox Green Cytotoxicity Assay to monitor cytotoxicity in HEK293 cells - 24 hour (AID 1224875); further: nearly all actives have a fitted effect of over 45% in size; further: potency means the concentration at half of the fitted maximal effect
Method in brief: as §2

[10] = A CellTox Green Cytotoxicity Assay to monitor cytotoxicity in HepG2 cells - 16 hour (AID 1224876); further: nearly all actives have a fitted effect of over 45% in size; further: potency means the concentration at half of the fitted maximal effect
Method in brief: (§6)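 HepG2 cells were seeded together with the CellTox Green dye at 600 cells/well, left 5 h at 37 C/5% CO2, then given compounds in DMSO. Fluorescence from dye bound to dead-cell DNA was read repeatedly over 40 h of treatment at 37 C.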

[11] = qHTS RealTime-Glo MT Cell Viability Assay in HepG2 cells - 32 hour (AID 1224877); further: nearly all actives have a fitted effect of over 55% in size; further: potency means the concentration at half of the fitted maximal effect
Method in brief: as §1

[12] = A CellTox Green Cytotoxicity Assay to monitor cytotoxicity in HepG2 cells - 24 hour (AID 1224878); further: nearly all actives have a fitted effect of over 45% in size; further: potency means the concentration at half of the fitted maximal effect
Method in brief: as §6

[13] = A CellTox Green Cytotoxicity Assay to monitor cytotoxicity in HepG2 cells - 40 hour (AID 1224879); further: nearly all actives have a fitted effect of over 40% in size; further: potency means the concentration at half of the fitted maximal effect
Method in brief: as §6

[14] = qHTS RealTime-Glo MT Cell Viability Assay in HEK293 cells - 0 hour (AID 1224880)
Method in brief: as §5

[15] = A CellTox Green Cytotoxicity Assay to monitor cytotoxicity in HEK293 cells - 32 hour (AID 1224881); further: nearly all actives have a fitted effect of over 40% in size
Method in brief: as §2

[16] = A CellTox Green Cytotoxicity Assay to monitor cytotoxicity in HepG2 cells - 0 hour (AID 1224882); further: nearly all actives have a fitted effect of over 35% in size
Method in brief: as §6

[17] = A CellTox Green Cytotoxicity Assay to monitor cytotoxicity in HepG2 cells - 32 hour (AID 1224883); further: nearly all actives have a fitted effect of over 50% in size; further: potency means the concentration at half of the fitted maximal effect
Method in brief: as §6

[18] = qHTS assay to identify small molecule antagonists of the estrogen related receptor (ERR) signaling pathway from Tox21 library (AID 1224848); further: nearly all actives have a fitted effect of over 50% in size; further: potency means the concentration at half of the fitted maximal effect
Method in brief: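 Cells: ERR line, 2,000/well; 6 h preincubation 37 C/5% CO2. Cpd in DMSO via pin tool; 18 h, 37 C. ONE-Glo, 30 min RT, luminescence.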

[19] = qHTS assay to identify small molecule agonists of the estrogen related receptor (ERR) signaling pathway from Tox21 library (AID 1224849; calls by dose curve; further: nearly all actives have a fitted effect of over 15% in size); conditions: ERR reporter cell line, ONE-Glo luciferase, 18 h; at 92.4 µM (top of the series) unless noted
Method in brief: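 ERR reporter cell line (NTP) seeded, rested 6 h at 37 C/5% CO2, then pinned with Tox21 compounds in DMSO. After 18 h at 37 C, ONE-Glo luciferase luminescence was read following 30 min at room temperature.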

[20] = qHTS RealTime-Glo MT Cell Viability Assay in HEK293 cells - 32 hour (AID 1224868); further: nearly all actives have a fitted effect of over 50% in size; further: potency means the concentration at half of the fitted maximal effect
Method in brief: as §4
On the % scale 0 is the no-effect control and ±100 the full control effect.

C=Cc1ccc(O)c(OC)c1
inactive: Potency [1] | Potency [2] | Potency [3] | Potency [4] | Potency [5] | Potency [6] | Potency [7] | max response [8] 2.13% | Potency [9] | Potency [10] | Potency [11] | Potency [12] | Potency [13] | Potency [14] | Potency [15] | Potency [16] | Potency [17]

Cc1ccc(C2OC[C@@H]3OC(c4ccc(C)cc4)O[C@H]([C@H](O)CO)[C@@H]3O2)cc1 (some centres not stated)
inactive: Potency [1] | Potency [2] | Potency [3] | Potency [4] | Potency [7] | Potency [10] | Potency [11] | Potency [13] | Potency [16] | Potency [17]

CCCCCCCC1CCC(=O)O1 (configuration not stated)
inactive: Potency [14]

CS(=O)(=O)c1ccc([C@@H](CC2CCCC2)C(=O)Nc2cnccn2)cc1Cl
inactive: Potency [14]
active: Potency [1] 101 µM

COc1cc([C@@H]2c3cc4c(cc3[C@@H](O[C@@H]3O[C@@H]5CO[C@@H](C)O[C@H]5[C@H](O)[C@H]3O)[C@H]3COC(=O)[C@H]23)OCO4)cc(OC)c1O
active: Potency [18] 3.81 µM | Potency [20] 0.861 µM | Potency [8] 0.684 µM | Potency [13] 48.4 µM | Potency [17] 48.4 µM
inactive: activity change, positive = activation [19] -61.8% | Potency [2] | Potency [3] | Potency [4] | Potency [5] | Potency [7] | Potency [9] | Potency [14] | Potency [15] | Potency [16]

N#Cc1nc(Cl)c(Cl)c(Cl)c1Cl
active: Potency [18] 9.69 µM | Potency [2] 24.5 µM | Potency [4] 17.4 µM | Potency [5] 1.55 µM | Potency [6] 2.45 µM | Potency [8] 2.19 µM | Potency [10] 49 µM | Potency [11] 19.5 µM | Potency [12] 49 µM | Potency [13] 24.5 µM | Potency [17] 27.5 µM
inactive: activity change, positive = activation [19] -76.2% | Potency [3] | Potency [14] | Potency [16]

CC(=O)Nc1ccc(N=Nc2cc(C)ccc2O)cc1
active: activity change, positive = activation [19] 169%
inactive: Potency [18] | Potency [2] | Potency [20] | Potency [3] | Potency [4] | Potency [6] | Potency [7] | max response [8] -19.1% | Potency [9] | Potency [10] | Potency [11] | Potency [13] | Potency [14] | Potency [15] | Potency [16] | Potency [17]

CN1CCN(CCCN2c3ccccc3Sc3ccc(Cl)cc32)CC1
active: Potency [2] 21.3 µM | Potency [10] 23.9 µM | Potency [12] 23.9 µM | Potency [13] 23.9 µM | Potency [17] 23.9 µM
inactive: Potency [3] | Potency [7]

COc1ccc2ccccc2c1
inactive: Potency [14]

CC/C=C\C/C=C\C/C=C\CCCCCCCC(=O)OC
inactive: Potency [2] | Potency [20] | Potency [3] | Potency [4] | Potency [7] | max response [8] -12.1% | Potency [9] | Potency [10] | Potency [11] | Potency [12] | Potency [13] | Potency [14] | Potency [15] | Potency [16] | Potency [17]

O=C1c2ccccc2C(=O)c2c(Cl)cccc21
inactive: Potency [18] | activity change, positive = activation [19] 1.21% [at 42.5 µM] | Potency [2] | Potency [3] | Potency [4] | Potency [7] | Potency [9] | Potency [10] | Potency [11] | Potency [12] | Potency [13] | Potency [14] | Potency [17]

COc1cc(/C=C/C(=O)CC(=O)/C=C/c2ccc(O)c(OC)c2)ccc1O
inactive: activity change, positive = activation [19] -73.6%
active: Potency [18] 13.8 µM | Potency [20] 24.7 µM | Potency [3] 22 µM | Potency [6] 24.7 µM | Potency [8] 22 µM | Potency [9] 43.9 µM | Potency [10] 49.3 µM | Potency [12] 49.3 µM | Potency [13] 19.6 µM | Potency [17] 49.3 µM

C=COCCCC
inactive: Potency [1] | Potency [2] | Potency [3] | Potency [4] | Potency [7] | Potency [9] | Potency [10] | Potency [11] | Potency [12] | Potency [13] | Potency [16] | Potency [17]

Oc1cccc2c(O)cccc12
inactive: Potency [18] | activity change, positive = activation [19] -6.39% | Potency [2] | Potency [3] | Potency [4] | Potency [5] | Potency [7] | max response [8] 3.51% | Potency [9] | Potency [10] | Potency [11] | Potency [12] | Potency [13] | Potency [14] | Potency [17]

CCCCCCCCCCCCN1CCCC1=O
inactive: activity change, positive = activation [19] -16.7% | Potency [3] | Potency [4] | Potency [14] | Potency [16]

CN1CC[C@H](c2c(O)cc(O)c3c(=O)cc(-c4ccccc4Cl)oc23)[C@H](O)C1
active: Potency [20] 0.19 µM | Potency [8] 0.19 µM | Potency [12] 0.268 µM | Potency [13] 0.239 µM | Potency [17] 0.213 µM
inactive: Potency [18] | activity change, positive = activation [19] 28.6% [at 42.5 µM] | Potency [2] | Potency [3] | Potency [4] | Potency [7] | Potency [9] | Potency [10] | Potency [11] | Potency [14] | Potency [15]

CC(Cc1ccc(O)c(O)c1)C(C)Cc1ccc(O)c(O)c1 (configuration not stated)
active: Potency [2] 43.6 µM | Potency [20] 34.7 µM | Potency [7] 43.6 µM | Potency [8] 38.9 µM | Potency [10] 49 µM | Potency [12] 49 µM | Potency [13] 43.6 µM | Potency [17] 43.6 µM
inactive: activity change, positive = activation [19] -42.5% | Potency [3] | Potency [5] | Potency [9] | Potency [14] | Potency [15] | Potency [16]

CSc1nnc(C(C)(C)C)c(=O)[nH]1
inactive: Potency [2] | Potency [20] | Potency [3] | Potency [4] | Potency [5] | Potency [6] | Potency [7] | max response [8] 1.65% | Potency [9] | Potency [10] | Potency [11] | Potency [12] | Potency [13] | Potency [14] | Potency [15] | Potency [16] | Potency [17]

CCCC(=O)c1cc(O)c(O)cc1O
inactive: Potency [2] | Potency [20] | Potency [3] | Potency [4] | Potency [5] | Potency [6] | Potency [7] | max response [8] 1.65% | Potency [9] | Potency [11] | Potency [13] | Potency [14] | Potency [15]
